Reference: PubChem BioAssay AID493212 (National Center for Advancing Translational Sciences (NCATS), 2011)
Some of the results follow. Inconclusive results are not listed. Active and inactive are the calls of the source. The call rests on the fitted dose curve; in most records, active means well fitted inhibition curve with a large enough effect; inconclusive means small, poorly fitted or top-dose-only effect; inactive means no such curve, though single readings can be large or run the other way.

These compounds were tested against Lysine-specific demethylase 4E (Homo sapiens) (UniProt B2RXH2) (assay: Inhibitors of Human Jumonji Domain Containing 2E (JMJD2E): 8HQs - Round 1). Settings: FDH-coupled NADH fluorescence (FDH is formaldehyde dehydrogenase).
Text: The fine interplay among methylation states of several lysine residues on the tails of histone proteins is a major determinant of the transcriptional state of the associated DNA coding regions and is commonly referred to as the histone code. Histone lysine demethylases catalyze the removal of methyl groups from methylated lysine sidechains on histones H3 and H4, thus antagonizing the reactions catalyzed by histone lysine methyltransferases. […] In search for novel inhibitors of JMJD2E demethylase, a member of the largest set of histone demethylases belonging to the Fe(II) and 2-oxoglutarate oxygenase (2OG) superfamily, we performed a quantitative high-throughput screen (Inglese 2006) by using an assay which utilizes a trimethylated peptide substrate corresponding to a fragment of histone H3 (sequence ARKme3STGGK) with detection of the formaldehyde co-product in real time by a formaldehyde dehydrogenase (FDH) coupled reaction. FDH catalyzes oxidation of formaldehyde to formic acid with the concomitant reduction of the non-fluorescent beta-nicotinamide adenine dinucleotide hydrate (NAD+) cofactor to the fluorescent NADH co-product. This assay is a following of SAR around 8-hydroxyquinoline-based inhibitors of JMJD2E. References: Inglese, J., Auld, D., Jadhav, A., Johnson, R., Simeonov, A., Yasgar, A., Zheng, W. and Austin, C. Proc Natl Acad Sci USA 2006, 103, 11473-11478. N. R. Rose, S. S. Ng, J. Mecinovic, B. M. Lienard, S. H. Bello, Z. Sun, M. A. McDonough, U. Oppermann and C. J. Schofield, J Med Chem, 2008, 51, 7053-7056. Sakurai, M., Rose, N., Schultz, L., Quinn, A., Jadhav, A., Ng, S., Oppermann, U., Schofield, C.J. and Simeonov, A. Mol BioSystems 2009, in press. S. Michael, D. Auld, C. Klumpp, A. Jadhav, W. Zheng, N. Thorne, C. Austin, J. Inglese and A. Simeonov, Assay Drug Dev Technol, 2008, 6, 637-657. Assay Provider: Structural Genomics Consortium [SGC] Screening Center PI: Austin, C.P. Screening Center: NIH Chemical Genomics Center [NCGC]
Reagents and Controls: Ferrous ammonium sulfate, (+)-sodium L-ascorbate, beta-nicotinamide adenine dinucleotide hydrate (NAD+), Tween-20, formaldehyde dehydrogenase from P. putida (FDH), and disodium 2-oxoglutarate were from Sigma (St. Louis, MO). Black solid-bottom 384-well or 1,536-well assay plates were from Greiner Bio-One (Monroe, NC). Enzyme was supplied by Prof. Udo Oppermann, SGC-Oxford. The catalytic domain of human JMJD2E (residues 1-337) was produced as an N-terminally His6-tagged protein in E. coli, and purified by Ni-affinity chromatography and size-exclusion chromatography, and stored in HEPES 50 mM/ NaCl 500 mM pH 7.5, as reported in Rose 2008. The trimethylated histone peptide substrate ARK(me3)STGGK was synthesized and HPLC-purified by the Tufts University Core Facility (Boston, MA). Substrate solution (Sakurai 2009) contained 50 uM ARK(me3)STGGK, 0.00025 U/uL FDH, 50 uM 2-oxoglutarate, 250 uM NAD+, 1 mM ascorbate, and 10 uM ferrous ammonium sulfate. Controls and plate map: Buffer (150 mM HEPES pH 7.5 containing 0.01% Tween-20) in columns 3 and 4 as negative control (no enzyme) and 100 nM JMJD2E final concentration in columns 1,2, and 5-48. […] The plate was transferred to ViewLux imager where an initial reading using standard UV optics (Ex 340 nm, Em 450 nm) was obtained. The plate was then removed from the reader, incubated for 30 minutes at room temperature, and returned to the reader for a second fluorescence reading. […]

Sequence of Lysine-specific demethylase 4E (Homo sapiens) (B2RXH2 1-337 limits assumed): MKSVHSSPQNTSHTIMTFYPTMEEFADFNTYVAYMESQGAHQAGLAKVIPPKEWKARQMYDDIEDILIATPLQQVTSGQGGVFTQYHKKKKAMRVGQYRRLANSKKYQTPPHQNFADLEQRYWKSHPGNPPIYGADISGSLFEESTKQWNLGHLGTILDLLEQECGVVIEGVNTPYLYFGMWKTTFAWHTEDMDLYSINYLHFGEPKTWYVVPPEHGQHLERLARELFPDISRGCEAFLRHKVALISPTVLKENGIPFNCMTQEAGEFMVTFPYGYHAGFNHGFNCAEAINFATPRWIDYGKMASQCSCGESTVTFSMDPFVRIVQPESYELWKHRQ

Potency, active:
Oc1cccc2cc(-c3ccncc3)cnc12 18.2 µM
Oc1c(CN2CCCC2)cc(COCc2ccccc2)c2cccnc12 5.01 µM
Nc1ccc(Nc2cc(O)c3ncccc3c2)cc1 32.4 µM
CC(=O)NC(c1cccs1)c1cc(Cl)c2cccnc2c1O (stereo not given) 12.9 µM
Oc1ccc(/C=C/c2c(F)cccc2F)c2cccnc12 8.91 µM
